This passage reports sensor-assay potency score (higher = more potent) results from the OligoGym collection.
Note: reference of the scale not given here.

For the first assay, the target named is GALNT9. As to the kind of experiment: pooled miR-30 sensor sort-seq; sequence = guide strand. The settings on record: shRNA.
Turning to TTACCAGACCACAAGGAGCTGC, the sensor-assay potency score (higher = more potent) is -0.143.
On the same count and under the same terms, for TTTCTGATCATCCACTTCTGCC the value was -1.06.
The sequence TTTGGACATCTCCACCTCCAGG gave a sensor-assay potency score (higher = more potent) of -1.41.
On the same count and under the same terms, the value for TTCGACATGGGGATGTTCCAGG was -0.845; that for TTGTAGACCCTCATCTCCGGGT was -0.631; that for TTTCTCACCTCTCCGTACGTGA was -0.461.
Still for that read-out and setting: for TGATGTGTGACTTAGGTCTTGG the value was 0.117; for TTGCTGTTTCTCACCTCTCCGT, -0.669.
Take TAGTAGTCAATGTCGTTGTTGT: the sensor-assay potency score (higher = more potent) was found to be 0.0429.

The target of the next assay is GALNTL4. The description is as above. The settings on record: shRNA.
As for TTCAGTTCCTCGTTACTGCTGT, the sensor-assay potency score (higher = more potent) is 0.73.
The sequence TGGATCTGCTGACTGCTCGTGT came in with a sensor-assay potency score (higher = more potent) of -0.605.
On the same count and under the same terms, for TCGGTTGTCATCATCATCCACG the value was -0.664; for TTTGTCTTCCTCCAGCTTCTTG, -1.15; for TTGTCATCATCATCCACGGTGG, -0.503.
Take TACTCTTCTATCTCAAAGTTGT: the sensor-assay potency score (higher = more potent) is -0.112.
Still for that read-out and setting: the value for TTGATATCATACCATCACCTAC was -1.18.
Same read-out and setting: for ATATTCGGTCAGCTTCTCCTTC the value was -0.121; for TTCCTCCAGCTTCTTGTCGGGC, -1.36.
On the same count and under the same terms, the value for TTGACGTCCACCAGGCATCGGT was -0.813.
Consider AATAGTTTGATATCATACCATC, for which the sensor-assay potency score (higher = more potent) is -1.73.

For another assay, the target named is GALT. The description is as above. The settings on record: shRNA.
In turn, TGAGCAAGCATTTCGTAGCCAA registered a sensor-assay potency score (higher = more potent) of -0.524.
ATATCTGGCAGGAAACTGCTGG showed a sensor-assay potency score (higher = more potent) of -0.342.
The same measure, in the same setting: the value for AAGGGGACCAGTACTAACCAGT was -0.813; that for ATACTTGGTCAAGAGCTTCTTC was -0.165.
On the same count and under the same terms, for TTCCTGAGTAGCTCCTGGCGGC the value was -0.283.
The same measure, in the same setting: the value for TTTGTTTTCAAAGATCTGCACC was -0.471; that for TAGCAGGGGCTCTCCATGCTGA was -0.945; that for AAGCATTTCGTAGCCAACCATG was -1.22.
TGAATTTCCGGACAGTGGCAGA displayed a sensor-assay potency score (higher = more potent) of -0.779.
The same measure, in the same setting: the value for AAAGAGGTTGTCATACTTGGTC was -0.351; that for TATAGGCCTGCTGAGATCGCTC was -0.708; that for AAGAGCTTCTTCATGATGGAGG was -0.296.
The sequence TACTAACCAGTGCTCACTGGTT gave a sensor-assay potency score (higher = more potent) of -0.859.
The same measure, in the same setting: the value for TTCCTTCCTGAGTAGCTCCTGG was -0.401.
On the same count and under the same terms, for TTGGTCAAGAGCTTCTTCATGA the value was -0.31; for TATCTGGCAGGAAACTGCTGGC, -0.854; for TAGATCATCACGCTCAGCAGGG, -0.0859.
The same measure, in the same setting: the value for TTGTCAAACAGGAAGGTGCTAT was -0.0645; that for TTCACCTCTCCGTTGGCTCGGA was -0.467; that for TTGCCCGGAAGGTTGCTGCTGC was -0.354.
